High-throughput results deposited in PubChem by National Center for Advancing Translational Sciences (NCATS).
TDP1 cell CPT – qHTS for Inhibitors of human tyrosyl-DNA phosphodiesterase 1 (TDP1): qHTS in cells in presence of CPT; chicken DT40 Tdp1-/-;hTDP1 cells + 20 nM CPT, ATP luminescence, 48 h; Potency, µM (series often up to 46.2 µM), inactives show top-dose activity change, negative = growth inhibition, most hits filed as inhibitors; hit rate 12% among 420,000; further: potency means the concentration at half of the fitted maximal effect; nearly all actives have a fitted effect of over 55% in size
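Cell growth measured by CellTiter-Glo luminescence after a minimum 48 h, 37 C compound exposure with 20 nM CPT in Tdp1-knockout DT40 cells stably expressing hTDP1, seeded 400/well; qHTS titration format.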
HT1080-NT tox – qHTS for induction of synthetic lethality in tumor cells producing 2HG: qHTS for the HT-1080-NT fibrosarcoma cell line; HT-1080-NT fibrosarcoma viability, CellTiter-Glo ATP luminescence, 48 h; Potency, µM (highest dose often 46.1 µM), for the others: at the top dose activity, negative = less viability, usual class: cytotoxic; hit rate 1.6% among 360,000; AID 686970, 2013;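 further: NT is the 2HG producing partner of a matched IDH1 knockdown line; potency means the concentration at half of the fitted maximal effect; 0% = DMSO-treated cells and -100% = media-only wells without cells; nearly all actives have a fitted effect of over 55% in size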
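Read-out is CellTiter-Glo luminescence after 10 minutes at room temperature, following 48 hours' compound treatment of HT-1080-NT cells (750 cells/well, RPMI, 5% FBS, 37 degrees C).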
DT40 TDP1 no CPT – qHTS for Inhibitors of human tyrosyl-DNA phosphodiesterase 1 (TDP1): qHTS in cells in absence of CPT; DT40 Tdp1-/- hTDP1 cells, no CPT, ATP luminescence, 48 h; Potency, µM (top dose mostly 46.2 µM), for inactives: at the highest dose activity change, negative = growth inhibition, actives largely listed as inhibitors; AID 686978, 2013; hit rate 15% among 420,000; further: potency means the concentration at half of the fitted maximal effect; nearly all actives have a fitted effect of over 55% in size
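Growth of hTDP1-complemented DT40 Tdp1-knockout cells is measured by ATP luminescence after at least 48 hr compound exposure at 37 °C, with DMSO substituting for the 20 nM CPT used in the parallel screen.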
HT1080 IDH1KD tx – qHTS for induction of synthetic lethality in tumor cells producing 2HG: qHTS for the HT-1080-IDH1KD cell line. HT-1080 IDH1 knockdown viability, ATP luminescence, 48 h. Potency, µM (series often up to 46.1 µM), without a hit: top-dose activity, negative = toxicity, hits mostly cytotoxic. hit rate 2% among 360,000. AID 686971, 2013;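 further: potency means the concentration at half of the fitted maximal effect; 0% = DMSO wells and -100% = cell-free medium wells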
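Luminescent ATP read-out (CellTiter-Glo, 10 min at room temperature) after 48 h compound exposure at 37 °C gave viability of IDH1-knockdown HT-1080 cells. Activity was normalised to DMSO and cell-free wells, then fitted as concentration-response curves.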
IL-1B inflam inh – qHTS for Inhibitors of Inflammasome Signaling: IL-1-beta AlphaLISA Primary Screen. hit rate 4.7% among 360,000. THP-1 LPS/ATP IL-1B secretion, AlphaLISA, 16 h; active compounds read low. activity change, % at 57.5 µM; in the data active means activity change below about -50%; inconclusive means mostly about -30% to -49%
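Secreted IL-1B measured by AlphaLISA bead assay after 16 h compound exposure of THP-1 cells; compounds (final up to 57.5 uM) added 1 h before LPS (250 ng/mL) and ATP (1.25 mM) stimulation; lower signal means less secretion.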
An asterisk follows results filed as active; u = inconclusive; x = not tested or not shown; [ ] = another dose, or the depositor's remark. In the library only some 19% were active in any assay of this set; here they are far more common. Unless noted, the call rests on the fitted dose curve; in most records, active means well fitted curve in the direction sought with a large enough effect; inconclusive means small, poorly fitted or top-dose-only effect, or another doubt; inactive means no such curve, though single readings can be large; an effect the other way counts as inactive or inconclusive. Unless noted, on the % scale 0 is the no-effect control and ±100 the full control effect.

SMILES	TDP1 cell CPT	HT1080-NT tox	DT40 TDP1 no CPT	HT1080 IDH1KD tx	IL-1B inflam inh
COc1ccc(-c2coc3cc4oc(=O)cc(-c5ccccc5)c4cc23)cc1F	3.66µM*	6.51µM*	4.61µM*	3.66µM*	45.5
CCOC(=O)N1CCN(S(=O)(=O)c2ccc(OCC)c(C)c2)CC1	u	-1.2%	9.2µM*	-4.8%	-5.5
O=C(Nc1ccc(C(=O)N2CCOCC2)cc1)c1cc(-c2cccnc2)nc2ccc(Cl)cc12	1.84µM*	-7.1%	2.06µM*	-19.7%	u
O=C(NCc1cccnc1)C(=O)NCC1OCCCN1S(=O)(=O)c1ccccc1 (configuration not stated)	-5.2%	7.5%	8.6%	4.7%	18.5
Cc1ccc(S(=O)(=O)N(CC(=O)NCC2CCCO2)Cc2ccc(F)cc2)cc1 (configuration not stated)	-22.7%	-17.6%	-15.9%	15.1%	-1.8
CCOc1ccc(NC(=O)c2oc3ccccc3c2NC(=O)C(C)Oc2ccccc2)cc1 (configuration not stated)	u	x	20.6µM*	x	x
CCOc1cc(NS(=O)(=O)CC)c(OCC)cc1NC(=O)c1ccco1	u	0.2%	u	-4.8%	11.3
CN(C)S(=O)(=O)c1ccc(NC(=O)CN2CCCc3ccccc32)cc1	-24.8%	-15.6%	-4.0%	-15.0%	10.5
COc1ccc(-c2ncnc(C(F)(F)F)c2-c2csc(C)n2)c(O)c1	-18.2%	0.5%	6.9%	8.1%	25.0
CCOc1ncccc1C(=O)OCc1ccc(C#N)cc1	6.3%	24.7%	-6.0%	3.6%	5.0
CCn1c(=O)c2cc(C(=O)N3CCN(c4cccc(OC)c4)CC3)sc2c2ccccc21	18.4µM*	x	13µM*	x	x
O=C1c2cccc3c([N+](=O)[O-])ccc(c23)C(=O)N1c1ccccn1	3.66µM*	25.9µM*	2.91µM*	u	-114.1*
N=C1CCC(=N)c2c1c(O)c1ccccc1c2O	u	23.1µM*	u	u	u
CN(CC(=O)Nc1ccccc1C(F)(F)F)C(=O)CSc1nnc(N)s1	7.8%	12.1%	-4.5%	9.7%	3.1
Cc1cc2ccc(Cl)nc2nc1C	4.9%	x	0.3%	x	x
CCOC(=O)c1ccc(Nc2c(-c3ccc(OC)cc3)nc3nc[nH]n23)cc1	20.6µM*	x	23.1µM*	x	x
O=C(CSc1ccc(-c2nc3ccccc3[nH]2)cn1)Nc1ccc2c(c1)OCCO2	-27.3%	0.5%	-23.5%	-5.7%	3.5
CC(Nc1nc(-c2cccnc2)nc2ccccc12)c1ccc(F)cc1 (configuration not stated)	25.9µM*	-26.9%	18.4µM*	u	-67.8*
CCCNC(=O)c1c(O)c2cccc3c2n(c1=O)CCC3	-1.5%	-1.9%	6.8%	4.1%	-3.0
C=C1CCN([C@@H](C)C(=O)NCc2ccc(Cl)cc2)S(=O)(=O)c2ccccc21	u	-3.6%	u	-16.7%	20.5
Cc1ccc(F)cc1NC(=O)c1ccc(NS(=O)(=O)c2ccc(Br)s2)cc1	-20.6%	-2.3%	-25.1%	5.8%	12.7
CCc1ccc2c(c1)c(=O)c(S(=O)(=O)c1ccccc1)cn2CC(=O)Nc1ccc(OC)cc1	-10.6%	x	-0.3%	x	x
Cc1cc(C(=O)OCC(=O)NCCCN2CCCC2=O)c2ccccc2n1	-1.4%	1.9%	-13.4%	2.2%	7.2
CS(=O)(=O)c1ncc(Cl)c(C(=O)N2CCN(c3cccc(Cl)c3)CC2)n1	1.03µM*	x	0.517µM*	x	x
Cc1ccc(S(=O)(=O)N(CC(=O)N=Nc2c(O)[nH]c3ccccc23)c2cccc(C)c2)cc1	u	u	20.6µM*	13µM*	-0.8
SMILES	TDP1 cell CPT	HT1080-NT tox	DT40 TDP1 no CPT	HT1080 IDH1KD tx	IL-1B inflam inh
CCC(C)N(C(=O)COC(=O)Cc1n[nH]c(=O)c2ccccc12)C1CCS(=O)(=O)C1 (configuration not stated)	-21.5%	-4.8%	-2.2%	-4.4%	-0.8
Cc1cccc(-n2c3nc(=O)n(C)c(=O)c-3cc3ccc(Cl)cc32)c1C	-4.5%	x	u	x	x
CCOc1ccc2c(c1)C(=NNC(=O)c1ccncc1)c1cc(OCC)ccc1-2	3.66µM*	1.7%	5.17µM*	-10.1%	63.8
CC(C)c1ccc(NC(=O)[C@@H]2CCC(=O)N2C2OC(=O)c3ccccc32)cc1 (some centres not stated)	-5.8%	1.0%	-18.1%	6.1%	12.6
COc1cc(NC(=O)c2ccco2)c(OC)cc1NC(=O)CSc1ncc(-c2ccc(F)cc2)[nH]1	u	9.8%	25.9µM*	-4.3%	-14.6
CCCNc1ncnc2c1c(-c1ccccc1)cn2-c1ccccc1	14.6µM*	x	23.1µM*	x	x
CC1CCCN(C(C(=O)NC2CCCCC2)c2cc3c(cc2[N+](=O)[O-])OCO3)C1 (configuration not stated)	u	-5.4%	u	-5.5%	-59.1*
CCOC(=O)CSc1ccc(-c2nc3cc(C)c(C)cc3[nH]2)cn1	u	-4.2%	u	-12.7%	-11.8
Cc1cccc(NC(=S)N/N=C/c2ccc(Cl)c([N+](=O)[O-])c2)c1	u	u	u	-9.6%	-1.1
COC(=O)CN1C(=O)C(O)(CC(=O)c2ccc(Cl)cc2)c2ccccc21 (configuration not stated)	u	u	u	0.8%	17.4
CC(C)c1ccc(N(CC(=O)NCc2ccco2)C(=O)CCC(=O)Nc2ccccn2)cc1	-1.3%	-0.4%	-26.8%	0.9%	-13.5
Nc1sccc1C(=O)NCCN1CCOCC1	9.9%	14.3%	-15.9%	12.8%	31.8
COc1cccc(C(c2nnnn2CCc2ccccc2)N2CCN(c3ccccc3)CC2)c1OC (configuration not stated)	u	8.2%	u	6.5%	-19.9
O=C(C=Cc1ccc2c(c1)OCO2)C=Cc1ccc2c(c1)OCO2	u	6.7%	23.1µM*	10.6%	-18.5
Cc1ccc2c(c1)COc1c3ccc(C(=O)NCC4CC4)cc3nn1-2	u	-15.1%	20.6µM*	-7.6%	3.5
